# Measurements reported in PubChem BioAssay (Tox21).
# The source made the active and inactive calls. A call without a number means that no potency is given here. The call rests on the fitted dose curve.
# Assay: qHTS assay to identify small molecule agonists of the sonic hedgehog signaling (Shh) pathway (AID 1259368); further: nearly all actives have a fitted effect of over 15% in size;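 on activity change: NIH/3T3-derived 3T3Gli1-Luc cells carrying a stable Gli1-driven firefly luciferase reporter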
# Conditions: NIH/3T3 Gli1-Luc reporter, luciferase, 24 h; series mostly up to 92.4 µM
# Description: National Center for Advancing Translational Sciences [NCATS]
# NIH Chemical Genomics Center [NCGC]
# U.S. Environmental Protection Agency [EPA]
# National Institutes of Environmental Health Sciences [NIEHS]
# National Toxicology Program [NTP]
# The sonic hedgehog (Shh) pathway is essential for normal embryonic development. Dysregulation of the Shh pathway can cause severe developmental defects in organs. Therefore chemicals that interfere with the pathway are potential developmental toxicants. A cell line designated 3T3Gli1-Luc (DMB/OARSA/CFSAN/FDA, Laurel, MD), a NIH/3T3 derived clone containing stably integrated Gli1-Luc reporter is used to detect chemical interference of the Shh pathway, by changes in the expression of the firefly Luc gene under the control of the Gli1 transcriptional response element. This cell line was used to screen Tox21 libraries for identifying and prioritizing the potential developmental toxicants that interfere Shh pathway.
# 3T3 Gli1-Luc cells were dispensed at 2,000 per well in 5uL of culture medium into white solid bottom 1536-well plates (Greiner Bio-One, Monroe, NC) using a Multidrop Combi (Thermo Scientific, Waltham, MA) dispenser. The assay plates were incubated at 37 C and 5% CO2 for 4hr, and then 23nL of compounds dissolved in DMSO and positive control were transferred using a Pintool station (Wako, San Diego, CA). The assay plates were incubated at 37C and 5% CO2 for 24hr. For luciferase read, 4uL of Amplite Luciferase reporter gene assay reagent (AAT Bioquest, Inc. Sunnyvale, CA) was added to each well of the assay plates using Flying Reagent Dispenser (FRD, Aurora Discovery, San Diego, CA) and incubated at room temperature for 30min. The luminescence signal was measured using a ViewLux plate reader (Perkin Elmer, Shelton, CT).
# Potency means the concentration at half of the fitted maximal effect.
Structure (SMILES),Potency,activity change
CC(C)(c1ccc(O)c(-c2ccccc2)c1)c1ccc(O)c(-c2ccccc2)c1,inactive,
CC(=O)C(Cl)(Cl)Cl,inactive,
O=S(=O)(c1ccc(Cl)cc1)c1ccc(Cl)cc1,inactive,
CC(C)(C)C(O)C(Oc1ccc(-c2ccccc2)cc1)n1cncn1 (stereo not given),inactive,
CC[C@H]1C[C@@H]2C[C@H]3c4[nH]c5ccc(OC)cc5c4CCN(C2)[C@@H]13,inactive,
Brc1c(Br)c(Br)c(Oc2c(Br)c(Br)c(Br)c(Br)c2Br)c(Br)c1Br,,"0.699% [at 18.9 µM, stronger effect = higher value] (inactive)"
C[C@@H](Oc1ccc(Cl)cc1Cl)C(=O)O,inactive,
Cc1cc(C(F)(C(F)(F)F)C(F)(F)F)ccc1NC(=O)c1cccc(I)c1C(=O)NC(C)(C)CS(C)(=O)=O,13.8 µM (active),
[Cd+2].[Cl-].[Cl-],inactive,
Clc1ccc(-c2ccccc2)cc1,inactive,
CS(=O)(=O)c1ccc(C(=O)C2C(=O)CCCC2=O)c([N+](=O)[O-])c1,inactive,
Clc1ccc(Oc2ccccc2)cc1,inactive,
CCc1nn(C)c(C(=O)NCc2ccc(C(C)(C)C)cc2)c1Cl,inactive,
O=c1c(C2CC(c3ccc(-c4ccc(Br)cc4)cc3)Cc3ccccc32)c(O)sc2ccccc12 (stereo not given),inactive,
CC(C)CBr,inactive,
SCc1ccco1,inactive,
N#Cc1ccccc1Cl,inactive,
O=C(Cl)c1ccc(Cl)cc1,inactive,
CC(C)N1C(=O)N(c2ccccc2)CSC1=NC(C)(C)C,inactive,
O=C(Nc1ccc2[nH]ccc2c1)c1cc2cc(F)ccc2n1Cc1cccc(F)c1,inactive,

Structure (SMILES),Potency,activity change
Fc1cccc(Cl)c1CCl,inactive,
O=C(CBr)c1ccc(O)cc1,inactive,
BrC(Br)C(Br)(Br)Br,inactive,
CC(C)CCCCCOC(=O)c1ccccc1C(=O)OCCCCCC(C)C,inactive,
CCS(=O)(=O)c1cccnc1S(=O)(=O)NC(=O)Nc1nc(OC)cc(OC)n1,inactive,
O=C/C(Cl)=C(/Cl)C(=O)O,inactive,
N#CC(Cl)Cl,inactive,
Cc1cc(C)cc(OP(=O)(Oc2cc(C)cc(C)c2)Oc2cc(C)cc(C)c2)c1,inactive,
C=CC(=O)N(C)C,inactive,
CC(C)(COCC1CO1)COCC1CO1 (stereo not given),inactive,
FC(Cl)(Cl)Cl,inactive,
CCCCCCCCCCCCCC[P+](CCCCCC)(CCCCCC)CCCCCC (tested in a mixture with another compound),inactive,
CN(CCCC(=O)c1cccnc1)N=O,inactive,
Nc1ccccc1C(=O)Oc1ccc2ccccc2c1,inactive,
Clc1ccc(C(Cl)(Cl)Cl)c(Cl)c1,inactive,
CC(C)(C)c1ccc(CSc2cnn(C(C)(C)C)c(=O)c2Cl)cc1,inactive,
CC1(C)CC/C(=C/c2ccc(Cl)cc2)C1(O)Cn1cncn1 (stereo not given),inactive,
C=CC(=O)OCCCCOC(=O)C=C,inactive,
O=C(NC(=O)c1c(F)cccc1F)Nc1cc(Cl)c(OC(F)(F)C(F)F)c(Cl)c1,inactive,
COC12CC[C@@]3(C[C@@H]1C(C)(O)C(C)(C)C)[C@H]1Cc4ccc(O)c5c4[C@@]3(CCN1CC1CC1)[C@H]2O5 (stereo not given in full),inactive,
